Only some compounds are listed: those with a hit (about 4.7% of all), similar ones and a draw of the others.
TRHR enhancer: allosterically enhances the human TRH receptor | P34981 | TRHR cells, fluo-8 calcium fluorescence, EC20 TRH enhancement | enhancement, % at 2 µM | hit rate 0.66% among 360,000 | AID 493056; in the data active means enhancement above about 30%
Target sequence (P34981 whole entry, looked up): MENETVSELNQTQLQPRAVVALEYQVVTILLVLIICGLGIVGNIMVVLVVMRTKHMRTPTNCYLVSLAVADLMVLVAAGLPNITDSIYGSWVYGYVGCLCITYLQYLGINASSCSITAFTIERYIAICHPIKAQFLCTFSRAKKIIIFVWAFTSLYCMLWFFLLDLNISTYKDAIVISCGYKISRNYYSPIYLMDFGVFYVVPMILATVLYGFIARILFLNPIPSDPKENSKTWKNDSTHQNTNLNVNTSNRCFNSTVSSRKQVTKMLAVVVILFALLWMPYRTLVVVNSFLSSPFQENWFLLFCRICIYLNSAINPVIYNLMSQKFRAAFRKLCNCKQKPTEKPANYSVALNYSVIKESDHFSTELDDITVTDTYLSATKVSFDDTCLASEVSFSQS
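Enhancer read-out: after compound pinning and an initial kinetic agonist-mode read, an EC20 of TRH (10 nM final) was injected and fluo-8 calcium signal (Ex 480/Em 530) followed at 1 s/cycle for 100 cycles in TRHR-expressing cells.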
D1 potentiator: enhances dopamine response at the human D1 receptor; P21728; HEK293 TREx D1 cells, calcium flux, dopamine EC20 potentiation; potentiation, % at 10 µM; hit rate 0.036% among 360,000; AID 504651; in the data active means potentiation above about 30%
D1 agonist: agonists of human D1 dopamine receptor; HEK293 T-REx D1 cells, calcium flux, agonist mode; P21728; hit rate 1% among 360,000; activation, % at 2 µM
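Inducible HEK293 T-REx D1 cells, force-coupled to calcium signalling, were plated at 4000 cells/well with tetracycline and held overnight at 30 C. After no-wash calcium dye loading, compound-evoked calcium rise over 180 s flagged agonists.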
D1 antag: human D1 dopamine receptor antagonism; P21728; HEK293 TREx D1 cells, calcium flux, dopamine EC80; stronger effect = lower value; activity change, negative = inhibition, % at 10 µM; hit rate 3.2% among 360,000; in the data active means activity change below about -30%
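HEK293 T-REx cells expressing inducible, force-coupled D1 receptor; no-wash Ca dye, 30–90 min RT. Cmpd → 180 s read at 1 Hz → EC80 DA → 180 s read.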
TRHR agonist: activates the human TRH receptor; TRHR cells, calcium flux fluo-8, FDSS agonist mode; activation, % at 2 µM; hit rate 0.18% among 360,000
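TRHR-expressing cells, plated overnight in medium with 10% serum, were loaded with fluo-8 calcium dye at room temperature. After a 10 s baseline, library compound was pin-added and calcium release was recorded kinetically (ex 480/em 530) as agonist response.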
Of the large screens only hits and unclear results are named; the others gave an inactive call; ! = not active in a repeat. Unless noted, no stated cut-off is given here; in the data, active means activation above about 30%; inactive means the rest.

Cc1ccc(-n2c(SCC(=O)Nc3ccc4c(c3)OCO4)nc3c([nH]c4ccccc43)c2=O)cc1	none
Cc1cc(C(=O)N2CCN(c3ccc([N+](=O)[O-])cc3)CC2)n[nH]1	D1 antag -32
COc1ccccc1C(=O)Nc1ccc(C(=O)N2CCCC2)cc1	D1 antag -71
Cc1ccc(-n2nc3c(=O)n(CCCC(=O)NCCc4ccccc4)nc(C)c3c2C)cc1	none
Nc1nonc1-n1nnc(C(=O)N/N=C/c2cccs2)c1-c1ccc2c(c1)OCO2	D1 agonist 102
O=C(c1ccc2c(c1)OCO2)N1CCC2(CC1)Oc1ccc(F)cc1C(=O)C21CC(c2ccccc2)=NO1 (stereo not given)	none
COc1ccccc1CNC(=O)C1CCCN(c2nn3cc(-c4ccc(F)cc4)nc3s2)C1 (stereo not given)	none
C=CCn1c(SCc2ccc(F)cc2)nnc1-c1sc2nc(C)cc(C)c2c1N	D1 antag -38.1
CCN1CCCC1CNC(=O)c1cc(OC)c(OC)c(OC)c1 (stereo not given)	none
Cn1c(Cc2nc(-c3cnccn3)no2)nnc1SCC(=O)Nc1ccccc1	D1 antag -87.5
Cc1ccc(S(=O)(=O)C(CNC(=O)c2c(F)cccc2F)c2ccco2)cc1 (stereo not given)	none
Oc1c(C=Nc2cccnc2)sc2ccccc12	none
CCCCCCCNC(=O)C1(CC2CC(c3ccccc3)=NO2)CCN(C(=O)c2ccccc2)CC1 (stereo not given)	none
COc1cc(NC(=O)C2CCN(C(=O)c3sc4nc[nH]c(=O)c4c3C)CC2)cc(OC)c1OC	none
O=C(Nc1ccc2ccccc2c1)c1ccc(Cl)cc1Cl	none
O=C(CCn1cccn1)N1CCCC(N2CCN(c3cccc(C(F)(F)F)c3)CC2)C1 (stereo not given)	TRHR enhancer 34.2
Cc1ccc(NC(=O)C2CCN(S(=O)(=O)c3ccc4c(c3)NC(=O)C(C)S4)CC2)c(C)c1 (stereo not given)	D1 antag -40
N=c1c2c(-c3ccccc3)c(-c3ccccc3)n(Cc3ccccc3)c2ncn1CCO	D1 potentiator 46, D1 agonist 218
CCC(=O)c1ccc(OCC(=O)OCC(=O)NC2CCCCCCC2)cc1	D1 antag -39
COc1ccc(-c2cn3nc(N4CCCC(C(=O)Nc5ccc(C)c(C)c5)C4)sc3n2)cc1 (stereo not given)	none
COc1ccc(N2CCN(C(C)C(=O)Nc3nnc(C)s3)CC2)cc1 (stereo not given)	TRHR enhancer 32.2
COc1ccc(CCNc2nnc(Sc3nnnn3-c3ccccc3)s2)cc1OC	D1 antag -53
Cc1nc(Oc2ccccc2C)c2oc3ccccc3c2n1	none
Cc1c(C)n(Cc2ccc(Cl)cc2)c2ccc(C(=O)NCCN3CCOCC3)cc12	D1 antag -38
COC(=O)c1ccccc1OC(=O)c1cc[n+]([O-])cc1	D1 potentiator 31
O=C(CSCc1cc(=O)c2cc(F)ccc2[nH]1)Nc1ccccc1Cl	none
Cn1cnc(S(=O)(=O)N2CCCC(C(=O)Nc3ccc(OC(F)(F)F)cc3)C2)c1 (stereo not given)	none
CCOc1ccc(S(=O)(=O)N2CCCC(C(=O)NCc3ccccc3)C2)cc1 (stereo not given)	none
O=C(c1nc2ccccn2c1CNCCCn1ncc2ccccc21)N1CCOCC1	D1 antag -42
CCOC(=O)c1ccc(NC(=O)c2n[nH]c(=O)c3ccccc23)cc1	none
Cc1c(C(=O)OC2CCCC2)[nH]c2c1C(=O)CC(c1ccc(Cl)cc1)C2 (stereo not given)	none
Cc1ccccc1-c1nc(CS(=O)(=O)CC(=O)NCCc2ccccc2)c(C)o1	D1 agonist 31!, D1 antag -31!
CCN(C(=O)CN1C(=O)S/C(=C\c2ccc(F)cc2)C1=O)C1CCS(=O)(=O)C1 (stereo not given)	none
CN(C)S(=O)(=O)c1ccc(NC(=O)C2COc3ccccc3O2)cc1 (stereo not given)	none
CCC(=O)Nc1cccc(C2=NN(c3ccccc3)C(c3ccc(OC)cc3)C2)c1 (stereo not given)	none
O=C1NC(Cc2ccccc2)c2nc3ccccc3c(=O)n2-c2ccc(Cl)cc21 (stereo not given)	none
O=C(Cc1cccs1)N1CCN=C1SCc1ccccc1F	D1 antag -36
CNc1ncnc2sc(-c3ccccc3)cc12	D1 antag -38
CC1CCCCC12NC(=O)N(CC(=O)Nc1ccc(N3CCCCC3)cc1)C2=O (stereo not given)	none
O=C(C1CCN(c2nc3ccccc3[nH]2)CC1)N1CCN(c2ccccc2)CC1	none
COc1ccc(C2N(C(C)=O)CCCN2S(=O)(=O)c2ccc(C)cc2)cc1 (stereo not given)	none
c1ccc2c(c1)nc(NCc1ccc3c(c1)OCO3)n2CCN1CCOCC1	D1 antag -30
Cc1ccc(NC(=O)CSc2ccc(-c3sc(-c4ccccc4)nc3C)nn2)cc1F	none
O=C(CCCN1C(=O)/C(=C\c2cccs2)SC1=S)Nc1ccccn1	none
COC(=O)c1cnc(Oc2ccc(NC(=O)NC(=O)c3c(OC)cccc3OC)cc2)cc1C(F)(F)F	D1 antag -54
CCN(C(=O)C1CCCN(c2ncnc3c2nc2n3CCCCC2)C1)c1cccc(Cl)c1 (stereo not given)	none
CCCCn1c(N)c(N(CC(C)C)C(=O)c2cccc(OCc3ccccc3)c2)c(=O)[nH]c1=O	none
CC(=O)c1cccc(NC(=O)c2ccc(OC3CSC3)cc2)c1	none
Oc1c(C=Nc2ccccc2)sc2ccccc12	none
Cc1cccc(N2CCN(CCNC(=O)Nc3ccc(Cl)cc3)CC2)c1C	D1 agonist 30, D1 antag -33
O=C(N/N=C\c1cccc(OC(=O)c2ccco2)c1)c1ccc2c(c1)OCO2	TRHR enhancer 33
Cc1ccc(-c2nc(NC(=O)CSc3ncnc4sc5c(c34)CCC(C)C5)ns2)cc1 (stereo not given)	none
C=CCN1C2CCCC1CC(NC(=S)Nc1ccc(Cl)cc1)C2 (stereo not given)	D1 antag -84
O=C(CC1CCCCC1)Nc1nc2ccccc2s1	TRHR enhancer 36
O=C(Nc1cccc(F)c1)c1ccccc1	none
CC1(C)CC(=O)C2=C(C1)O[C@@]1(CCCCN3C(=O)c4ccccc4C3=O)Cc3cc(C#N)ccc3C2O1	none
COc1ccc(NC(=O)C(C)Sc2nnc3c4c(nc(-c5ccc(OC)cc5)n23)CC(C)(C)OC4)cc1 (stereo not given)	none
CCOC(=O)c1[nH]c2c(c1Cc1ccccc1OC)C(=O)CC(c1ccc(OCC)cc1)C2 (stereo not given)	none
Cc1ccc2c(c1)c1c(c(=O)n(-c3ccccc3C)c(=O)n1CC(=O)NCCC1=CCCCC1)n2C	none
CC(=O)Nc1ccc(S(=O)(=O)N(C)CC(=O)NC2=NCCS2)cc1	D1 antag -31
Cc1[nH]c2ccccc2c1/C=C/C(=O)c1ccncc1	D1 agonist 55
CCCc1cc(-c2n[nH]c(=S)n2CC)cs1	none
c1ccc(-c2ccc(OCCCNC3CCCC3)cc2)cc1	D1 agonist 41, D1 antag -37
CC(=O)N1c2ccccc2C(C)(c2ccc(C)cc2)CC1(C)C (stereo not given)	D1 agonist 56
